Source: PubChem BioAssay (several laboratories)
rCAG binder: binders of r(CAG) RNA repeats, primary screen, biochemical, fluorescence | r(CAG) RNA repeat, TO-PRO-1 dye displacement fluorescence | inhibition, % at 3 µM | 370,000 compounds, 1.3% hits;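 active means inhibition above the plate cutoff, the mean of all test compounds on that plate plus 3 SD, cut at about 35% in these data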;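 further: 0% = DMSO alone and 100% = 100 µM mitoxantrone as full dye displacement; higher means more dye released from RNA so lower well fluorescence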
FAS TE block: FAS thioesterase domain inhibitors, primary screen, biochemical, fluorescence intensity, uHTS. Fatty acid synthase (Homo sapiens), P49327. recombinant FAS-TE, OMFH fluorogenic substrate, fluorescence endpoint. inhibition, % at 15 µM. 360,000 compounds, 0.67% hits. AID 602261, 2012;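 active means compounds whose normalised, plate-corrected inhibition of enzyme fluorescence in the single-dose primary screen is 50% or more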;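 further: 0% = DMSO with enzyme and 100% = substrate without enzyme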
Myeloid diff 2: induction of myeloid progenitor differentiation, primary screen, cell-based, flow cytometry, MLPCN library. AID 624256, 2012. ER-HoxA9 myeloid progenitors, lysozyme-GFP differentiation. 360,000 compounds, 1% hits. calls only at 10 µM;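 active means normalized GFP-positive differentiation at or above the plate's own cutoff, the solvent-only control mean plus 3 SD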;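 further: cells exposed to compound for four days before flow analysis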
NR3A LBD binder: binders of NR3A ligand-binding domain, primary screen, biophysical, differential scanning fluorimetry, uHTS; Glutamate receptor ionotropic, NMDA 3A (GRIN3A) ligand-binding domain; NR3A LBD differential scanning fluorimetry, Tm shift; 0% = protein alone, 100% = glycine-bound protein; Tm shift relative to glycine control, % at 25 µM; 340,000 compounds, 2.5% hits; AID 1259313, 2017;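 active means melting temperature shift of at least 10% of the positive control shift, at one fixed dose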
MPTP inh: mitochondrial permeability transition pore inhibitors, primary screen, biochemical, isolated mouse mitochondria, absorbance; Ca2+ swelling absorbance, 30 min; inhibition, % at 10 µM; 360,000 compounds, 1.4% hits;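 active means inhibition of 50% or more, scaled per plate between neutral and stimulator controls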;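 further: 0% = DMSO wells given calcium and 100% = 1 mM EGTA wells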
Myeloid diff CP1: inducers of myeloid progenitor differentiation, confirmation, cell-based, GFP/Mac1 flow cytometry, cherry pick 01. AID 651706, 2012. calls only. 2,300 compounds, 2% hits. shares compounds with Myeloid diff 2. ER-HoxA9 myeloid progenitors, GFP/Mac1 double-positive flow;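 active means share of green or green-and-red cells above 9 and 9% in run 1 or 4 and 3% in run 2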
GFP autofluor: compound fluorescence in myeloid differentiation counter-screen; shares compounds with Myeloid diff 2; ER-HoxA9 myeloid progenitors, no estrogen, GFP autofluorescence flow cytometry; vehicle wells 0%, positive control 100%; fluorescence response, % (no concentration beside the values); 2,300 compounds, 7.4% hits; AID 651707;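 active means over 5% cells positive for green fluorescent reporter, or over 2% positive for both it and APC stain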;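 further: range taken on the double positive population between DMSO and positive control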
* hit, by the source's call; i = inactive; ? = inconclusive; nt = no result shown; + = active, no number. An excerpt weighted towards active compounds, which were near 5.7% of everything screened.

SMILES | rCAG binder | FAS TE block | Myeloid diff 2 | NR3A LBD binder | MPTP inh | Myeloid diff CP1 | GFP autofluor
N#Cc1c(C(F)(F)F)cc(-c2ccccc2)nc1SCC(=O)Nc1sc2c(c1C#N)CCC2 | 8.2 | 2.0 | i | 10.5* | 1.7 | i | 0.0
COc1ccc(-n2c(N)c(C(=O)NCC3CCCO3)sc2=S)cc1 (centres undefined) | -3.3 | -5.6 | + | 2.1 | -0.2 | i | 0.0
COc1ccc(OC)c(/C=C/c2ccc3cccc(O)c3n2)c1 | 9.6 | 12.5 | i | nt | 1.3 | nt | nt
O=[N+]([O-])CC(c1ccccc1)c1c[nH]c2ccccc12 (centres undefined) | -0.4 | 10.1 | + | -6.4 | 3.5 | i | 0.3
Cc1ccc(NC2=CC(=O)C(=O)c3ccccc32)c(C)c1 | 3.8 | 16.0 | + | -3.0 | 4.8 | i | 3.1*
O=C(CN1C(=O)NC(Cc2ccccc2)C1=O)Nc1ccc(F)cc1 (centres undefined) | 1.0 | 2.0 | i | -6.0 | 1.1 | nt | nt
Cc1ccccc1N1Cc2ccccc2C1 | 2.1 | 0.5 | i | 0.2 | 2.2 | nt | nt
Cc1nc(N)nc(N)c1CCCc1ccc(Cl)c(Cl)c1 | 11.8 | -4.0 | ? | -0.4 | 1.5 | nt | nt
O=C(COc1ccc([N+](=O)[O-])cc1)Nc1ccc(C(=O)Nc2ccccc2C(=O)O)cc1 | 17.6 | -0.7 | i | 6.3 | -1.7 | nt | nt
O=C(NCc1ccccc1)OC1CC2CC1[C@H]1CCCCN1C2 (some centres undefined) | 6.8 | nt | nt | nt | nt | nt | nt
COc1ccc2cc(C(C)c3nc4ccccc4c(=O)n3N)ccc2c1 (centres undefined) | -1.0 | 20.1 | + | -6.6 | 2.7 | i | 0.3
COc1ccc(Br)cc1CSC(=N)N | 0.1 | -16.8 | i | 0.0 | 1.8 | nt | nt
COc1ccc(CNC(=O)CSc2nnc3c(n2)[nH]c2ccc(F)cc23)cc1 | 2.6 | -4.6 | i | 1.4 | 0.2 | nt | nt
CCOC(=O)c1ccc(NC(=O)CN2CCN(C(=O)C3CCCO3)CC2)cc1 (centres undefined) | -7.8 | -5.5 | i | 0.4 | -0.2 | nt | nt
COC(=O)c1ccccc1NC(=O)NCC1CCN(Cc2ccc(OC)cc2)CC1 | 1.7 | nt | nt | nt | nt | nt | nt
CC1(C)CC(=O)C2=C(C1)c1c(ccc3ccccc13)NC2c1ccc(Br)o1 (centres undefined) | 3.5 | 19.3 | i | 2.4 | -0.3 | nt | nt
Cc1ccnc(NC(=O)c2cccc(S(=O)(=O)N3CCN(c4ccccc4)CC3)c2)c1 | 4.4 | 23.5 | i | nt | 1.2 | nt | nt
CC1CCN(C(=S)Nc2cccc(S(=O)(=O)N(C)C)c2)CC1 | -0.9 | -4.3 | + | -2.2 | 0.0 | i | 0.3
CCN(CC1CCCN(CCc2cccc(OC)c2)C1)C(=O)c1ccoc1 (centres undefined) | -7.4 | -1.5 | i | 1.8 | -0.9 | nt | nt
CCN(Cc1ccccc1)C(=O)c1cccc(S(=O)(=O)N2CCN(c3ccc(F)cc3)CC2)c1 | -1.3 | 21.7 | i | 1.1 | 3.4 | nt | nt
Cc1cc(C)c2nc(SCC(=O)Nc3ccccc3N3CCOCC3)c(C#N)cc2c1 | 3.2 | 0.0 | + | 6.5 | 2.4 | i | 0.0
COc1ccc(COC(=O)C2CCN(S(=O)(=O)c3ccc(F)cc3)CC2)cc1 | -7.2 | 26.7 | i | 1.2 | 1.9 | nt | nt
O=C(NCCc1ccc(F)cc1)c1cc2ccccn2n1 | 2.0 | nt | nt | nt | nt | nt | nt
O=C(Nc1ncccc1O)c1ccc(S(=O)(=O)Nc2ccccc2)cc1 | 3.0 | -8.0 | + | nt | -0.7 | i | 1.0
CCOc1cc(OCC)cc(C(=O)NCCN2CCC(n3c(=O)[nH]c4ccccc43)CC2)c1 | -1.8 | -6.7 | i | nt | -0.3 | nt | nt
SMILES | rCAG binder | FAS TE block | Myeloid diff 2 | NR3A LBD binder | MPTP inh | Myeloid diff CP1 | GFP autofluor
Nc1nc(-c2ccc(Oc3ccccc3)cc2)c(CC(=O)O)s1 | 13.1 | 5.2 | i | -1.5 | 0.1 | i | 0.0
COc1ccccc1OCCNc1nc2c(c(=O)n(C)c(=O)n2C)n1C | -5.7 | -0.1 | i | -0.4 | 0.0 | nt | nt
COc1ccc(S(=O)(=O)N(C)C[C@@H]2Oc3cc(C#CC4CCCCC4)ccc3S(=O)(=O)N([C@@H](C)CO)C[C@@H]2C)cc1 | 17.3 | 26.8 | i | nt | -0.8 | i | 0.0
CCOC(=O)c1c(-c2ccc(OC)cc2)csc1NC(=O)CSc1ncnc2sccc12 | 8.2 | 15.4 | i | -2.2 | 19.2 | i | 1.0
COc1ccc(N2CC(C(=O)OCC(=O)c3ccc(C)cc3)CC2=O)cc1 (centres undefined) | -5.4 | -4.5 | + | 0.7 | 0.6 | i | 0.3
COc1ccccc1NC(=O)c1cc([N+](=O)[O-])ccc1N1CCOCC1 | -5.3 | 36.3 | i | 3.0 | -2.6 | nt | nt
O=C(COc1ccc2ccc(=O)oc2c1)NC1CCCC1 | -2.6 | -2.0 | + | 1.1 | 0.0 | i | 0.0
COc1ccc(-n2c(SCC(=O)Nc3ccc(C(=O)O)cc3)nnc2-c2cccs2)cc1 | 23.9 | -8.6 | i | -2.2 | -0.1 | nt | nt
CC(C)[C@H](NS(=O)(=O)c1ccccc1)C(=O)OCC(=O)N1N=C(c2ccc(Cl)cc2)CC1c1ccco1 (some centres undefined) | 34.0 | 11.8 | i | 7.4 | 1.1 | i | 0.0
COc1cc(/C=C2\SC(=S)N(CCC(=O)N3CCN(C)CC3)C2=O)cc(OC)c1OC | -0.6 | -0.2 | + | -3.0 | -0.5 | i | 0.0
CN(Cc1ccccc1Cl)C(=O)CN1C(=O)C2(OCCCO2)c2ccccc21 | 2.6 | nt | nt | nt | nt | nt | nt
Cc1csc(=O)n1CC(=O)OCC(=O)NNC(=O)c1ccc([N+](=O)[O-])cc1 | 3.6 | -2.9 | + | 0.3 | -0.5 | i | 0.4
COc1cc(-c2nnc(COC(=O)C3c4ccccc4Oc4ccccc43)o2)cc(OC)c1OC | -1.9 | 10.1 | i | -2.9 | 0.9 | nt | nt
CCOC(=O)N1CCN(S(=O)(=O)c2ccc(C(=O)Nc3sc4c(c3C(N)=O)CCN(CC)C4)cc2)CC1 | 10.2 | 0.4 | i | 0.1 | -1.4 | nt | nt
O=C(CN1c2ccccc2Sc2ccccc21)N/N=C/c1ccccc1 | 4.4 | 33.0 | i | 4.7 | -2.5 | nt | nt
O=C(CCn1c(=O)sc2ccccc21)NC1=NCCS1 | -2.0 | -10.0 | i | 2.2 | 0.1 | i | 0.0
CC(C)(C)S(=O)(=O)N1C[C@@H]2C(=C(CCO)C[C@@H]3C(=O)N(c4ccccc4)C(=O)[C@@H]32)[C@H]1CCO | 0.0 | nt | nt | nt | nt | nt | nt
O=C(COc1ccccc1)Nc1nc2cc3c(cc2s1)OCCO3 | 5.0 | -2.8 | i | 2.0 | 1.6 | i | 0.7
